Data taken from PubChem BioAssay (NCATS).
Results filed as inconclusive are left out. Values without a mark were called inactive. The source made the active and inactive calls. The call rests on the fitted dose curve; in most records, active means well fitted inhibition curve with a large enough effect; inconclusive means small, poorly fitted or top-dose-only effect; inactive means no such curve, though single readings can be large or run the other way.

Assay: BET inhibitor-based combinations targeting novel dependencies in MECOM-rearranged (r) AML: OCI-AML3 cell line (AID 2202232); further: nearly all actives have a fitted effect of over 35% in size;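 on viability (% of control): plate controls were DMSO vehicle wells for no effect and wells without cells for full effect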
Details: CellTiter-Glo luminescence, 48 h; Potency: OCI-AML3 viability; series mostly up to 46 µM; viability (% of control): at the top concentration
In short: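 Each compound was tested at eleven concentrations on cells seeded at 500/well. After two days' incubation, ATP-based luminescence reported viability; responses relative to DMSO and blank wells yielded AUC and cell-line-centred Z-AUC.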
Potency means the concentration at half of the fitted maximal effect.

**Q.** With `O=C(NCc1ccncc1)C12C[C@H]3C[C@@H](C1)CC(c1ccc(Cl)cc1)(C3)C2` as the molecule, how does the Potency read?
**A.** 20.9 µM (active)

**Q.** Which “viability (% of control)” value does the source give for `CC(C)(O)CC[C@@H](O)[C@](C)(O)[C@H]1CC[C@@]2(O)C3=CC(=O)[C@@H]4C[C@@H](O)[C@@H](O)C[C@]4(C)[C@H]3CC[C@]12C` here?
**A.** 88.6%

**Q.** For `C[C@H](NC(=O)C(=O)Nc1ccccc1C(C)(C)C)C(=O)N[C@@H](CC(=O)O)C(=O)COc1c(F)c(F)cc(F)c1F`, which Potency is on record?
**A.** 10.5 µM (active)

**Q.** For `CCNc1cc(NC2CCC(O)CC2)nc(Nc2ccc3c(ccn3Cc3ccccc3)c2)n1` (stereo unspecified), which “viability (% of control)” value is on record?
**A.** 63.5%

**Q.** For `CNC(=O)[C@H]1O[C@@H](n2cnc3c(NCc4cccc(I)c4)nc(Cl)nc32)[C@H](O)[C@@H]1O`, which “viability (% of control)” value is on record?
**A.** 49%

**Q.** For `NS(=O)(=O)c1ccc(NC(=S)N2CCN(C/C=C/c3ccccc3)CC2)cc1`, which Potency is on record?
**A.** 20.9 µM (active)

**Q.** Which Potency does the source give for `Cc1ccc(NC(=O)c2cccc(C(C)(C)C#N)c2)cc1Nc1ccc2ncn(C)c(=O)c2c1` here?
**A.** 0.0742 µM (active)

**Q.** With `CNC(=O)CCc1cc(-c2ccc(-c3ccc(C(F)(F)F)cc3)cc2)n(-c2ccc(N3CCNCC3)cc2)n1` as the molecule, how does the Potency read?
**A.** 5.9 µM (active)

**Q.** For `C/C(=C\C(=O)Nc1ccccc1C(=O)O)c1ccc2ccccc2c1`, which “viability (% of control)” value is on record?
**A.** 66%

**Q.** With `CO[C@H]1/C=C/O[C@@]2(C)Oc3c(C)c(O)c4c(O)c(c5c(c4c3C2=O)=NC2(CCN(CC(C)C)CC2)N=5)NC(=O)/C(C)=C/C=C/[C@H](C)[C@H](O)[C@@H](C)[C@@H](O)[C@@H](C)[C@H](OC(C)=O)[C@@H]1C` as the molecule, how does the Potency read?
**A.** 16.6 µM (active)

**Q.** With `C=CC(=O)N1CCC[C@H](n2c(=O)n(-c3ccc(Oc4ccccc4)cc3)c3c(N)ncnc32)C1` as the molecule, how does the “viability (% of control)” value read?
**A.** 38%
